# A selection: hits, their analogues and other compounds. The true share with any hit is near 12%.
# Sfp PPTase inh: Sfp phosphopantetheinyl transferase inhibition | Q9F4F7 | AID 1490 | 3.5% of 310,000 active | Potency, µM, inactives show largest response in the series, negative = inhibition, most hits filed as inhibitors | Biochemical Sfp PPTase activity, qHTS;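 note: the enzyme is Sfp with the accession as filed and its product quenches rhodamine fluorescence; 0% = enzyme reaction without inhibitor and -100% = no enzyme wells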
#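 With Hepes-Na pH 7.6 buffer containing 10 mM MgCl2, Sfp (15 nM) modified BHQ-2-YbbR (12.5 uM) using rhodamine-CoA (5 uM). Two reads 30 minutes apart at 525/598 nm yielded each well's rate.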
# HP1b chromo inh: HP1-beta chromodomain-methylated histone interaction inhibition | AlphaScreen HP1-beta / biotin-H3K9me3 peptide binding | P83916 | Potency, µM (doses to about 114 µM), without a hit: at the top dose activity change, negative = inhibition, hits mostly inhibitors | AID 540317 | 0.56% of 390,000 active; note: nearly all actives have a fitted effect of over 70% in size
#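 Compound inhibition of the preformed complex between 50 nM HP1-beta and 50 nM biotinylated H3K9me3 peptide was read by AlphaScreen. Buffer was PBS pH 7.4 with 0.01% Tween-20. Incubations ran 30 min at room temperature, with 10 ug/mL donor/acceptor beads.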
# G9a block: G9a (human) methyltransferase inhibition; Q96KQ7; G9a H3K9 monomethylation, AlphaScreen, 2 h; Potency, µM (highest dose often 102 µM), without a hit: at the highest dose activity, negative = inhibition, hits mostly inhibitors; 8.8% of 350,000 active; AID 504332; note: % is set by controls: 0 for no effect and ±100 for the full control effect; nearly all actives have a fitted effect of over 75% in size
#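 G9a (20 nM) preincubated 15 min RT with compounds, then 500 nM biotinylated H3K9 peptide and 20 uM SAM added; 2 h RT reaction. Monomethyl-H3K9 product detected by AlphaScreen with anti-H3K9me1 antibody, streptavidin donor and anti-rabbit IgG acceptor beads.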
# JMJD2A Tudor inh: JMJD2A Tudor domain (human) inhibition. O75164. AlphaScreen JMJD2A-Tudor / H3K4me3 peptide binding. Potency, µM (doses to about 114 µM), for the others: at the top dose activity change, negative = inhibition, actives largely listed as inhibitors. 4.4% of 390,000 active; note: % is set by controls: 0 for no effect and ±100 for the full control effect; nearly all actives have a fitted effect of over 50% in size
# Target sequence (O75164 whole entry, looked up, the tested form may be a part): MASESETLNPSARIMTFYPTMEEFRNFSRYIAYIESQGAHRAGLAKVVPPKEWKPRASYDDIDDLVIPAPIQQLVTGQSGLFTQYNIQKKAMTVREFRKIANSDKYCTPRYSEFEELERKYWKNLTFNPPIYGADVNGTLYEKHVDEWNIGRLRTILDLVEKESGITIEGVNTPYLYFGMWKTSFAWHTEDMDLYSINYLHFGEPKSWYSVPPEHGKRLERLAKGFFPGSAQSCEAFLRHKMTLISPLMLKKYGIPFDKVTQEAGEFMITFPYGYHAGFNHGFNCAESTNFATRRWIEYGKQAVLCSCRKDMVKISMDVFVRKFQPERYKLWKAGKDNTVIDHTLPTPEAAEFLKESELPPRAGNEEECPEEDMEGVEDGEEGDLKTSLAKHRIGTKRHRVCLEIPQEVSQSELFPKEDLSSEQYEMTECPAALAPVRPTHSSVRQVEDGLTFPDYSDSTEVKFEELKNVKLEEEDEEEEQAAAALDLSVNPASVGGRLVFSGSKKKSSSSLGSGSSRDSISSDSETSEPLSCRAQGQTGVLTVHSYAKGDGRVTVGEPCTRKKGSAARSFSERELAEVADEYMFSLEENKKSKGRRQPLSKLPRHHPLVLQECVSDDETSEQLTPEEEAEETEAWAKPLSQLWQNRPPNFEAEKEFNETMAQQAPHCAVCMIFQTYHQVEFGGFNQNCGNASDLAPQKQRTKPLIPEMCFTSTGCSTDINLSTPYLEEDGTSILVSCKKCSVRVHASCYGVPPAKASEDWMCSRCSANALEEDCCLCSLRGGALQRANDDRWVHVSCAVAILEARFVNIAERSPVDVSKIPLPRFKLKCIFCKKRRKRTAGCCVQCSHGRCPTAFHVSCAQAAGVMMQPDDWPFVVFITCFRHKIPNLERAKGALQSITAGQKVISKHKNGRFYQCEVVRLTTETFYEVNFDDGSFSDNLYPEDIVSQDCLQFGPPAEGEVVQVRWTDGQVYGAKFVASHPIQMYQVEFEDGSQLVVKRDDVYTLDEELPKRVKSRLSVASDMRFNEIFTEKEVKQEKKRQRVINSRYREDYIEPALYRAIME
# BAZ2B inh: BAZ2B (human) inhibition | Q9UIF8 | AlphaScreen BAZ2B-H3K14Ac peptide displacement | Potency, µM (highest dose often 114 µM), for inactives: at the highest dose activity change, negative = inhibition, actives largely listed as inhibitors | 4.4% of 360,000 active; note: % is set by controls: 0 for no effect and ±100 for the full control effect; nearly all actives have a fitted effect of over 60% in size
#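 Inhibition is scored as reduced AlphaScreen emission. The BAZ2B/b-H3(5-23)K14Ac complex (50 nM each) in PBS pH 7.4, 0.01% Tween-20 meets compound (up to 110 uM) for 30 min at RT before bead addition.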
# * hit, by the source's call; ? = inconclusive; . = not tested or not shown; [ ] = remark or other dose. Calls come from the whole dose curve; as a rule, active = well fitted curve in the direction sought with a large enough effect; inconclusive = small, poorly fitted or top-dose-only effect, or another doubt; inactive = no such curve, though single readings can be large; an effect the other way counts as inactive or inconclusive. Potency is the fitted concentration of half-maximal effect.
SMILES,Sfp PPTase inh,HP1b chromo inh,G9a block,JMJD2A Tudor inh,BAZ2B inh
O=[N+]([O-])c1cccc(-c2ccc(/C=N/Nc3nc(N4CCCCC4)nc(N4CCCCC4)n3)o2)c1,6%,-1%,-23%,?,?
COc1ccc(NC(=O)C(=O)NCCCn2ccnc2)cc1,8%,-9%,2%,-20%,-5%
CCOc1cc(/C=C/C(=O)OCC(=O)NCc2ccco2)cc(Cl)c1OC,.,-14%,50µM*,?,?
Cn1c(CCN2CCOCC2)nc2cc(NC(=O)COc3ccc(Cl)cc3)ccc21,4%,16%,-11%,1%,-6%
Cc1n[nH]c(=S)n1/N=C/c1ccc(-c2ccc(Cl)cc2)o1,.,44%,.,-9%,.
CC(C(=O)Nc1ccccc1Br)N1c2cccc3cccc(c23)S1(=O)=O (configuration not stated),8%,78%,9%,25%,11%
O=C(NC(=S)Nc1ccc(F)c(Cl)c1)C1CC1,4%,43%,56µM*,-4%,-14%
COc1ccc(NC(=S)NCCCc2ccccc2)cc1,11%,25%,13%[59 µM],?,-30%
O=c1c2cc(F)ccc2sn1-c1ccc(F)cc1,.,-4%,7%[0.501 µM],20µM*,10µM*
O=S(=O)(O)c1cc(O)c2ccc(Nc3ccccc3)cc2c1,.,?,.,2.8µM*,.
O=C(Cc1ccccc1)c1ccc2c(c1)OCCO2,22%,58%,83%,17%,-4%
COCC(=O)N1CCC(Oc2ccc(C(=O)N3CCN(C)C[C@@H]3C(C)C)cc2)CC1,18%,34%,9%[12.7 µM],-6%,-2%
CCOC(=O)C1CCN(C(=O)C2CCN(C3=NS(=O)(=O)C(c4ccc(C)c(C)c4)=C3C)CC2)CC1,.,50%,1%[59 µM],-1%,3%
O=C(NC1CCCCC1)c1ccc(-c2ccccc2[N+](=O)[O-])o1,-7%,-5%,?,?,?
Cc1nc(C)c(C(=O)Nc2cccc(F)c2)s1,-5%,20%,3%,-6%,10%
CCOc1ccc(-c2c(C(=O)N/N=C/c3ccc(Cl)cc3)nnn2-c2nonc2N)cc1,14%,23%,32%,9%,-25%
CCOc1ccc(C(C)(N)C(=O)O)cc1 (configuration not stated),-8%,6%,?,3.5µM*,-38%
COc1cccc(NC(=S)N2CCN(c3ccc([N+](=O)[O-])cc3)CC2)c1,29%,7%,6%[59 µM],-10%,-31%
Cc1nnc(SCC(=O)Nc2ccccc2C(=O)NC2CC2)s1,-1%,56%,45µM*,3%,11%
CCC(NC(=O)CCl)c1ccc(C)cc1 (configuration not stated),18%,-12%,-40%,56µM*,-22%
COc1ccc(C(=O)NC2=Nc3ccccc3N=C(C)C2c2ccccc2)cc1 (configuration not stated),13%,-4%,?,-28%,-26%
CC1=Nc2ccccc2N=C(NC(=O)/C=C/C(=O)O)C1c1ccccc1 (configuration not stated),16%,44%,11µM*,-16%,-27%
CC(=O)c1ccc[nH]1,-2%,.,.,.,.
CC1=C(C(=O)Nc2c(C)cc(C)cc2C)C2(CCN(C(C)C)CC2)OC1=O,.,37%,-21%[59 µM],2%,-12%
Cc1cc(SCC(=O)c2ccccc2)nc(=O)[nH]1,10%,-7%,22µM*,-31%,-22%
SMILES,Sfp PPTase inh,HP1b chromo inh,G9a block,JMJD2A Tudor inh,BAZ2B inh
O=C(O)C1Nc2c(Cl)cc(Cl)cc2C2C=CCC12 (configuration not stated),?,28µM*,.,22µM*,25µM*
COc1ccccc1NC(=O)c1nc(S(=O)(=O)Cc2ccccc2)ncc1Cl,-12%,7%[57 µM],18µM*,-11%,-28%
CC(=O)Nc1ccc(NC(=O)c2nc(S(=O)(=O)Cc3cccc(C)c3)ncc2Cl)cc1,-3%,-4%[57 µM],45µM*,-25%,-22%
S=c1[nH]ncn1NCc1cccc(Br)c1,.,18%,.,16µM*,.
C=CCn1c(=N)c(S(=O)(=O)c2ccc(C)c(C)c2)cc2c(=O)n3ccccc3nc21,-21%,19%[57 µM],-8%,6%,2%[57.1 µM]
Cc1cc(SCNC(=O)c2ccccc2)ncn1,25µM*,?,?,28µM*,-39%
CCCN(CCC)C(=O)Cn1c(=O)n(-c2ccc(Cl)c(Cl)c2)c(=O)c2c(C)c(C(=O)N(C)C)sc21,.,15%,7%[59 µM],-18%,0%
O=S(=O)(CCN1CCCCC1)Oc1ccc(Cl)cc1Cl,1%,58%,?,-11%,-2%
CCN(CC)C(=O)C1CCCN(Cc2ccccc2C(F)(F)F)C1 (configuration not stated),-32%,?,?,4.5µM*,79µM*
COC(=O)\C(C(C)=O)=C(/C=C/C=C/N(C)C)N(C)C,2%,-5%,?,?,35µM*
CCOC(=O)c1csc(N/N=C2\CCc3ccccc32)n1,-15%,2%,28µM*,?,45µM*
COc1ccccc1CNC(=O)COc1ccc(S(=O)(=O)N2CCCC2)cc1,18%,8%,-7%,-4%,-1%
CN1CC(=O)N(CC(=O)Nc2ccc(Cl)c(C(F)(F)F)c2)c2ccccc2C1=O,.,31%,7%[59 µM],-19%,4%
O=C(Nc1ccc2c(c1)OCO2)c1cnc2n(c1=O)CCS2,-8%,25%,?,-12%,11%
Nc1cccc2c(O)cccc12,.,-5%,.,-29%,.
N#C/C(=C(/O)CSc1nnc(Cc2cccs2)n1C1CCCCC1)c1nc2ccccc2[nH]1,-9%,28%,?,-18%,31%
COc1cc(C(=O)NCCCNc2nc3cc(C)c(C)cc3cc2C#N)cc(OC)c1OC,79µM*,62%,13%[59 µM],1%,5%
O=C(CCN1CCCCC1)c1ccc2c(c1)OCO2,?,31%,7.9µM*,0%,-24%[57.1 µM]
CCOC(=O)c1ccc(NC(=S)NC(=O)C2CCCC2)cc1,-18%,42%,-7%,-3%,-15%
O=S(=O)(Nc1ccc(N2CCOCC2)cc1)c1ccc(F)cc1F,21%,-19%,-3%,-18%,-3%
